# Measurements: PubChem BioAssay (NCATS)
# Results filed as inconclusive are left out. A call without a number means that no potency is given here. Activity calls are given as the source filed them. The call rests on the fitted dose curve; in most records, active means well fitted curve in the direction sought with a large enough effect; inconclusive means small, poorly fitted or top-dose-only effect, or another doubt; inactive means no such curve, though single readings can be large; an effect the other way counts as inactive or inconclusive.
# Columns and labels:
# [1] = biological target: Tyrosyl-DNA phosphodiesterase 1 (Homo sapiens) (UniProt Q9NUW8); assay: Confirmation Assay for Inhibitors of Tyrosyl-DNA Phosphodiesterase (TDP1) (AID 489007); conditions: recombinant human TDP1 enzymatic activity, dose-response; further: potency means the concentration at half of the fitted maximal effect; nearly all actives have a fitted effect of over 40% in size
# Tyrosyl-DNA phosphodiesterase 1 (Homo sapiens), sequence (Q9NUW8 whole entry, looked up): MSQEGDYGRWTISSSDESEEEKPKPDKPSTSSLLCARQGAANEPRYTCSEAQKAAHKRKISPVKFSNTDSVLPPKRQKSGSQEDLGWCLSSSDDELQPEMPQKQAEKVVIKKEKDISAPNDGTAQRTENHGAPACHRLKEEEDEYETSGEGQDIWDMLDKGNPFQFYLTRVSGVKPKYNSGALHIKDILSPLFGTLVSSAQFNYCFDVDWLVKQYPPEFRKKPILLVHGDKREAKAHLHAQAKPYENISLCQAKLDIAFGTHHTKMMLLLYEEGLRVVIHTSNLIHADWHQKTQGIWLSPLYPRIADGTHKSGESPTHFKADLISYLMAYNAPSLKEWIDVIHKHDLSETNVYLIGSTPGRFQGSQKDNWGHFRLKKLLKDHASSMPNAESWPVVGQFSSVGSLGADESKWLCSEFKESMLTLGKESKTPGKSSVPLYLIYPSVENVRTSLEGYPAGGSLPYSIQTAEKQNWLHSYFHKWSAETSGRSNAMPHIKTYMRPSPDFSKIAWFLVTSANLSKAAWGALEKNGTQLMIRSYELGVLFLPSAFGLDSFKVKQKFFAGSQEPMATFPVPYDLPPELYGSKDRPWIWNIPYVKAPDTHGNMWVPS
# Procedure, shortened: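 Recombinant human Tdp1 (1 nM final), expressed in E. coli, preincubated 15 min with compound. Then 15 nM 5'-biotin/3'-phosphotyrosine-FITC DNA substrate added for 5 min at room temperature. AlphaScreen beads (10 ug/ml) added for 10 min; cleavage gives signal loss.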
# [2] = biological target: Rap guanine nucleotide exchange factor 3 (Homo sapiens) (UniProt O95398); assay: Confirmatory qHTS for agonist of cAMP-regulated guanine nucleotide exchange factor 3 (EPAC1) (AID 1645881);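 further: EPAC1 catalysed release of BODIPY-GDP from Rap1B seen as fluorescence loss; nearly all actives have a fitted effect of over 75% in size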
# Rap guanine nucleotide exchange factor 3 (Homo sapiens), sequence (O95398 whole entry, looked up): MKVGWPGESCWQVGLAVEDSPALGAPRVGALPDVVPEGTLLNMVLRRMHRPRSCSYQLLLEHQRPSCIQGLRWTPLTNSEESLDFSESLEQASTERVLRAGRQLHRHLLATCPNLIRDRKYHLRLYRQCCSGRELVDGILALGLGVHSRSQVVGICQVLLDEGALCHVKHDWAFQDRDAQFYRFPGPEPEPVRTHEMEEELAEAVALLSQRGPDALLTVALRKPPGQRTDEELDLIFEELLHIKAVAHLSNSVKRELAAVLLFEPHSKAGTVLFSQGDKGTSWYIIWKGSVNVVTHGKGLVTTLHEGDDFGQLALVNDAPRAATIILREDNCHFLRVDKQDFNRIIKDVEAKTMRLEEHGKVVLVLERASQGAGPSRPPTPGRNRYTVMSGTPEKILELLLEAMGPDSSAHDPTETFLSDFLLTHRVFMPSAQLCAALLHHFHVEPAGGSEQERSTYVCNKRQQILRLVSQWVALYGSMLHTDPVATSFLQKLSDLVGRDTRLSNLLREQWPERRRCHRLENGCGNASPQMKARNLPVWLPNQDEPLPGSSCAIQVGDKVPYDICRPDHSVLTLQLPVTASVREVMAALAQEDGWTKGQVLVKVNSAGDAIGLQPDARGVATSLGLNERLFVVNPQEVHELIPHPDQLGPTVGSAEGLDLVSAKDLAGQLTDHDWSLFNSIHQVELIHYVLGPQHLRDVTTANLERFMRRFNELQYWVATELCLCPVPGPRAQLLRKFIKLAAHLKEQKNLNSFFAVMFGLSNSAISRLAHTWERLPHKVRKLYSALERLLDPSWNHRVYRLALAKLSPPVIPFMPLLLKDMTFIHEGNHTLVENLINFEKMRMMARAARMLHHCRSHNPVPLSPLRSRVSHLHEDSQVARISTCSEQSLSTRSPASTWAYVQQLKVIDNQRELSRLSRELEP
# [3] = biological target: Rap guanine nucleotide exchange factor 4 (Homo sapiens) (UniProt Q8WZA2); assay: Confirmatory qHTS for agonist of cAMP-regulated guanine nucleotide exchange factor 4 (EPAC2) (AID 1645884);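 further: nucleotide exchange releases bodipy-GDP from Rap1 and this lowers its fluorescence; nearly all actives have a fitted effect of over 65% in size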
# Rap guanine nucleotide exchange factor 4 (Homo sapiens), sequence (Q8WZA2 whole entry, looked up): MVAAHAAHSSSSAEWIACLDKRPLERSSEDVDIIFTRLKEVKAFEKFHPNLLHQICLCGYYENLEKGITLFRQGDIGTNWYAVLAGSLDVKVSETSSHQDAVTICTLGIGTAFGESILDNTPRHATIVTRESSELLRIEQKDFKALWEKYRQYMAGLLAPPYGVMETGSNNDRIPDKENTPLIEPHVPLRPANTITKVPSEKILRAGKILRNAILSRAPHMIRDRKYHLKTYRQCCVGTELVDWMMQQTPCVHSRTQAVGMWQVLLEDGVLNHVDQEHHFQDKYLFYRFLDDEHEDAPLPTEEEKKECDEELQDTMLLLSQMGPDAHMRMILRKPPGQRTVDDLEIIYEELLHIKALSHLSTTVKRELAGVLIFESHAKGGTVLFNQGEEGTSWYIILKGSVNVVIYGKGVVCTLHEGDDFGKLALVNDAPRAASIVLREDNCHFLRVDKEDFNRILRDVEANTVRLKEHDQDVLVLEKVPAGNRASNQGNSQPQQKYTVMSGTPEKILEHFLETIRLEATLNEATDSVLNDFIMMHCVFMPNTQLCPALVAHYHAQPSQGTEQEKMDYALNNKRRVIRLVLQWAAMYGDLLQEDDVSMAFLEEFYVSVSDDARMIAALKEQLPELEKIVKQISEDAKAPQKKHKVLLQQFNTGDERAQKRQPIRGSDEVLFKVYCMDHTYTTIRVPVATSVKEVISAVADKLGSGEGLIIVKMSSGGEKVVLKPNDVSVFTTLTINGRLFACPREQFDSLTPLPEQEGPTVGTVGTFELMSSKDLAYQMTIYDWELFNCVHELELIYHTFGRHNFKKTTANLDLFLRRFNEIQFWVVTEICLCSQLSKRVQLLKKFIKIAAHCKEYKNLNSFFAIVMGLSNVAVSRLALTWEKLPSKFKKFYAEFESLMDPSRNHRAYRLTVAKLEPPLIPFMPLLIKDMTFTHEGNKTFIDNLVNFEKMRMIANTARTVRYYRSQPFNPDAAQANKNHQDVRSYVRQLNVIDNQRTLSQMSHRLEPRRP
# [4] = biological target: Rap guanine nucleotide exchange factor 4 (Homo sapiens) (UniProt Q8WZA2); assay: Confirmatory qHTS for antagonist of cAMP-regulated guanine nucleotide exchange factor 4 (EPAC2) (AID 1645885); further: nearly all actives have a fitted effect of over 25% in size; further: potency means the concentration at half of the fitted maximal effect
# [5] = biological target: Rap guanine nucleotide exchange factor 3 (Homo sapiens) (UniProt O95398); assay: Counterscreen qHTS for antagonist of cAMP-regulated guanine nucleotide exchange factor 3 (EPAC1) (AID 1645888);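 further: fluorescence loss as bound BODIPY-GDP is released from Rap1B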
# Procedure, shortened: (§1)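 Measured: fluorescence of BODIPY-GDP bound to Rap1B, which falls as exchange proceeds. Conditions include 50 uM competing GDP, 5 and 30 min reads, and a later cAMP challenge for antagonist detection.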
# [6] = biological target: Rap guanine nucleotide exchange factor 3 (Homo sapiens) (UniProt O95398); assay: Counterscreen qHTS for agonist of cAMP-regulated guanine nucleotide exchange factor 3 (EPAC1) (AID 1645889); further: nearly all actives have a fitted effect of over 40% in size
# Procedure, shortened: as §1
smiles,measurement,setting,value
NC(=O)c1ccc(N=Cc2c(O)n(Cc3ccco3)c(=O)[nH]c2=O)cc1,Potency,[1],14.1 µM (active)
same,Potency,[2],inactive
same,Potency,[3],inactive
same,Potency,[4],inactive
same,outcome,[5],inactive
same,Potency,[6],inactive
COc1cccc(C(c2nnnn2Cc2ccccc2)N2CCC(n3c(=O)[nH]c4ccccc43)CC2)c1OC (stereo unspecified),Potency,[2],inactive
same,Potency,[3],inactive
same,outcome,[5],inactive
CN1CCN2c3ccc(N)cc3CC3(C(=O)NC(=O)NC3=O)C2C1 (stereo unspecified),Potency,[1],14.1 µM (active)
same,Potency,[2],inactive
same,Potency,[4],inactive
same,outcome,[5],inactive
COc1ccc(C2C=C(C)Oc3c2c(=O)oc2ccccc32)cc1OC (stereo unspecified),Potency,[2],inactive
same,Potency,[4],30.1 µM (active)
Nc1c(Br)cc2c3c(cccc13)-c1ccccc1-2,activation,[3],"8.9% [at 17.1 µM, percent relative to cAMP agonist control] (inactive)"
same,"activity change, negative = inhibition",[4],2.51% [at 12.7 µM] (inactive)
same,"activity change, negative = inhibition",[5],16.7% [at 30.8 µM] (inactive)
COc1cc2c(cc1OC)-c1c(OC)c(OC)cc3c1[C@H](C2)N(C)CC3,Potency,[2],inactive
same,activation,[3],"9.51% [at 17.1 µM, percent relative to cAMP agonist control] (inactive)"
same,"activity change, negative = inhibition",[4],-6.31% [at 12.7 µM] (inactive)
same,"activity change, negative = inhibition",[5],10.1% [at 30.8 µM] (inactive)
O=C1NC(=O)N(Cc2ccc(F)cc2)C(=O)/C1=C\C=C\c1ccco1,Potency,[2],inactive
same,activation,[3],"3.22% [at 17.1 µM, percent relative to cAMP agonist control] (inactive)"
same,"activity change, negative = inhibition",[4],-5.04% [at 12.7 µM] (inactive)
same,"activity change, negative = inhibition",[5],6.52% [at 30.8 µM] (inactive)
